# Measured values published in PubChem BioAssay (NCATS).
# Records with an inconclusive call do not appear. Activity calls are given as the source filed them. The call rests on the fitted dose curve; in most records, active means well fitted cell-killing curve with a large enough effect; inconclusive means small, poorly fitted or top-dose-only effect; inactive means flat fitted curve, though single readings scatter.
# Experiment: Identifying Small Molecule Inhibitors of Pancreatic Cancer Stem Cells (SN12C, Adherent) (AID 1259358);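 further: cell survival measured after 48 h of compound exposure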
# Conditions: viability/growth inhibition; series mostly up to 46.1 µM; viability (percent of control): at the top concentration
# Excerpt: Progenitor-like cancer cells, often referred to as cancer stem cells (CSC), are believed to be the drivers of therapeutic resistance and rapid recurrence. CSCs are postulated to reside in specific niches characterized by low oxygen tension, limited nutrient supply, and high redox load. Selectively targeting CSC, alone or in combination with cytotoxic agents, as a means to produce durable remissions is an appealing concept. Modeling these cells in in vitro setting is an important step in finding new therapies and/or targets. Multiple reports highlight that forcing cells in culture into 3-dimensionaly architectures (spheroids) re-establishes key progenitor-like transcriptional signatures. Pancreatic cancer is among the diseases with the most dismal outlook which is driven, largely, by recurance following front-line therapies. […] In hopes of deriving new insight into the targeting of these pancreatic CSCs we examined three established pancreatic cancer cell lines in cytotoxicity assays versus a collection of approved and investigational drugs. Importantly, we screened these lines as traditional monolayer (2D) and spheroid (3D) formats to gain an appreciation of agents with differential activity.
# Multicellular tumor spheroids from Panc1, MiaPaCa-2, and the primary low-passage tissue culture line SB.06 were seeded in stem cell media (SCM) in nonadherent 6-well plates coated with hydrogel (Corning Life Sciences, Chelmsford, Mass) and pancreatic spheres generated for 14 days before screening. Cells were seeded into 1536-well solid-bottom white tissue culture treated Greiner Bio One Plates (789173-F) using a MultiDrop Combi (Thermofisher Scientific) dispenser and a small sterile cassette. One column was media alone to be used as a :"no cells" control. The plates were then covered with sterilized stainless steel gasketed lids from Kalypsys. After allowing cells to attach for 4 hours, 23 nL of test compound or control (negative control DMSO and positive control 9.2 uM Bortezomib-final) were added from a 1536-well polypropylene compound source plate to each well using a 1536 head pin tool from Kalypsys. Cells were then incubated for 48 hours at 37C, 95% relative humidity and 5% CO2. After 48 hours, plates were removed from the incubator and 3 uL of CellTiter-Glo (Promega) was added using an Aurora Flying Reagent Dispenser Bioraptor. Plates were incubated at room temperature for 10 minutes prior to reading the luminescence on the Viewlux (PerkinElmer). The relative luciferase units are used to calculate the percent activity using the activity of DMSO in the cells and no cells columns for normalization of no inhibition and full inhibition respectively.
# Potency means the concentration at half of the fitted maximal effect.
SMILES,Potency,viability (percent of control)
CCOc1cc2ncc(C#N)c(Nc3ccc(OCc4ccccn4)c(Cl)c3)c2cc1NC(=O)/C=C/CN(C)C,0.418 µM (active),
CCCCCCCCCCCCCCCCCCOP(=O)([O-])OC1CC[N+](C)(C)CC1,,108% [at 29.8 µM] (inactive)
O=C(O)CC/C=C\CC[C@H]1[C@@H](N2CCCCC2)[C@@H](O)C[C@@H]1OCc1ccc(-c2ccccc2)cc1,,111% (inactive)
O=c1cc(C2=CC=CC3Sc4ccccc4SC23)oc(N2CCOCC2)c1 (configuration not stated),,97.9% (inactive)
CC(NC(=O)Cc1cc(F)cc(F)c1)C(=O)NC(C(=O)OC(C)(C)C)c1ccccc1 (configuration not stated),,112% (inactive)
CNC1CCN(C(Cc2cccc(-c3ccncc3)c2)C(=O)c2sc3c(F)ccc(F)c3c2Cl)CC1 (configuration not stated),26.4 µM (active),
CN(NC(=O)CC(=O)NN(C)C(=S)c1ccccc1)C(=S)c1ccccc1,,114% (inactive)
CCC1(Cc2ccc(N)cc2)CCC(=O)NC1=O (configuration not stated),,113% [at 92.2 µM] (inactive)
C[C@@H]1CCN(C(=O)CC#N)C[C@@H]1N(C)c1ncnc2[nH]ccc12,,97.5% (inactive)
Cc1nnc(C(C)C)n1C1CC2CCC(C1)N2CC[C@H](NC(=O)C1CCC(F)(F)CC1)c1ccccc1 (some centres not stated),,91.1% (inactive)
NC(=O)Nc1cc(-c2ccc(CN3CCOCC3)c(F)c2)sc1C(=O)N[C@H]1CCCNC1,0.833 µM (active),
CCC1(O)CC2CN(CCc3c([nH]c4ccccc34)[C@@](C(=O)OC)(c3cc4c(cc3OC)N(C=O)[C@H]3[C@](O)(C(=O)OC)[C@H](OC(C)=O)[C@]5(CC)C=CCN6CC[C@]43[C@@H]65)C2)C1 (some centres not stated),1.18 µM (active),
